# Bioassay records as filed in PubChem.
# GAA glycogen – inhibitors or activators of human alpha-glucosidase glycogen cleavage. P10253. recombinant GAA, glycogen substrate, Amplex Red glucose oxidase fluorescence. Potency, µM (series often up to 76.4 µM), for inactives: top-dose activity change, negative = inhibition, hits mostly inhibitors. 300,000 tested, 0.38% active. AID 2100;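 also: potency is read from the fitted curve at half-maximal effect; 0% = full enzyme reaction and -100% = no-enzyme basal signal; the screen sought inhibitors and activators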
#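 Natural-substrate format: glycogen cleavage by 4 nM human enzyme, glucose read by Amplex Red coupling (Ex 573, Em 610 nm). Normalized to enzyme and no-enzyme controls.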
# N370S GC mod – inhibits or activates N370S mutant glucocerebrosidase; AID 2101; Potency, µM (top dose mostly 59.4 µM), inactives show top-dose activity change, negative = inhibition, hits mostly inhibitors; N370S GC spleen homogenate, 4MU-glucoside fluorescence; 330,000 tested, 0.092% active;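 also: potency is read from the fitted curve at half-maximal effect; 0% = full enzyme activity and -100% = no enzyme basal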
# GLA spleen mod – alpha-galactosidase A (human) modulation; human spleen homogenate, 4MU-alpha-Gal fluorescence, 40 min; Potency, µM (doses to about 80 µM), for inactives: at the highest dose activity change, negative = inhibition, usual class: inhibitors; 240,000 tested, 0.008% active;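 also: potency is read from the fitted curve at half-maximal effect; 0% = enzyme with vehicle and -100% = no enzyme basal signal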
# Target sequence (P06280 32-429 limits assumed): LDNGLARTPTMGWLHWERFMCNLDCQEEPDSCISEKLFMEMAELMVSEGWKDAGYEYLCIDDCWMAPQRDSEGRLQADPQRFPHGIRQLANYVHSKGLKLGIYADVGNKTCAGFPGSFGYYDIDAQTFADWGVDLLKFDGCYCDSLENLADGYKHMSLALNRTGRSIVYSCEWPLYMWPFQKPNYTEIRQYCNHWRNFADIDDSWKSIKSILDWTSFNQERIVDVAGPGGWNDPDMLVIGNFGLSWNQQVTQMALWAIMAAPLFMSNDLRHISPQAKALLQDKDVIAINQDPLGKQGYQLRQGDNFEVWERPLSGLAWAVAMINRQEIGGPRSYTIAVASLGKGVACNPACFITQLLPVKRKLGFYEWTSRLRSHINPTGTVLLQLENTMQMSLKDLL
#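 Fluorogenic readout (Ex 365/Em 440 nm) of 4-methylumbelliferone released from 1 mM 4-MU-alpha-galactoside by spleen homogenate, 40 min at 37C, pH 5.0. Data normalized to no-enzyme and enzyme controls; Hill-equation AC50 from compound titrations.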
# GLA inh pH 4.5 – inhibitors of human alpha-galactosidase A at pH 4.5; P06280; purified enzyme, 4-MU-alpha-Gal fluorescence, pH 4.5; activity change, negative = inhibition, % at 105 µM; 230,000 tested, under 10 active; AID 1467;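 also: 0% = full activity with enzyme and -100% = basal without enzyme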
# GAA spleen mod – inhibits or activates alpha-glucosidase in human spleen homogenate. human spleen homogenate, 4-MU-alpha-glucoside fluorescence. Potency, µM (highest dose often 79.9 µM), for inactives: top-dose activity change, negative = inhibition, actives largely listed as inhibitors. 240,000 tested, 0.006% active;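 also: potency is read from the fitted curve at half-maximal effect; 0% = enzyme with vehicle and -100% = no enzyme basal signal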
#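 Human spleen homogenate (1 ug) with 4-methylumbelliferyl-alpha-D-glucopyranoside (1 mM final) in 50 mM citrate/phosphate pH 5.0, 0.01% Tween-20; 40 min at 37 C. Stopped at pH 10; 4-MU fluorescence Ex 365/Em 440 nm; AC50 by Hill fit.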
# GAA inhib – alpha-glucosidase (human) inhibition | 200,000 tested, 0.005% active | purified human GAA, 4-MU-alpha-glucoside fluorescence | Potency, µM (top dose mostly 76.9 µM), inactives show at the highest dose activity change, negative = inhibition, most hits filed as inhibitors;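 also: potency is read from the fitted curve at half-maximal effect; plate controls were uninhibited enzyme wells for no effect and no-enzyme background for full effect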
#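 Compounds are titrated up to 77 uM against 4 nM human enzyme. Substrate 4-methylumbelliferyl-alpha-D-pyranoside (400 uM) reacts 20 min at room temperature in pH 5.0 buffer; liberated 4-methylumbelliferone is read at 440 nm.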
# Active calls of the source: *; ? = inconclusive; / = no result shown; [ ] = remark or other dose. In the library only some 0.43% were active in any assay of this set; here they are far more common. Calls follow the shape of the dose curve; as a rule, active = well fitted curve in the direction sought with a large enough effect; inconclusive = small, poorly fitted or top-dose-only effect, or another doubt; inactive = no such curve, though single readings can be large; an effect the other way counts as inactive or inconclusive.
SMILES,GAA glycogen,N370S GC mod,GLA spleen mod,GLA inh pH 4.5,GAA spleen mod,GAA inhib
COC(=O)c1cc(O)c(OCc2ccccc2)c(O)c1,-25%,-2%,4%,-5,-15%,-3%
O=C1/C(=C\c2ccc(O)c(O)c2)N=C2CCCCCN12,7.1µM*,-14%,-7%,-15,-7%,/
O=c1c(O[C@@H]2O[C@H](CO)[C@@H](O)[C@H](O)[C@H]2O)c(-c2ccc(O)cc2)oc2cc(O)cc(O)c12,/,-17%,-11%,/,-8%,/
Cc1ccc(C(=O)Nc2nc3ccccc3n3nnnc23)cc1,2%,2%,6%,-21,-1%,-1%
C#CCOCCOCCOCCNc1nc(N2CCN(C(=O)CCCCCCCCCCNC(=O)[C@H](CCCN=C(N)N)n3cc(C[C@@H](C)CC)nn3)CC2)nc(N2CCN(C(=O)CCCCCCCCCCNC(=O)[C@@H]([C@H](C)CC)n3cc(CCCCCN)nn3)CC2)n1,/,5.6µM*,/,/,/,/
Clc1ccc2nc(-c3ccccc3)c(CN3CCOCC3)n2c1,7%,18µM*,-2%,1,5%,5%
CC(C)C[C@H](NC(=O)[C@H](CC(C)C)NC(=O)[C@@H](Cc1c[nH]c2ccccc12)NC(=O)[C@H](Cc1ccccc1)NC(=O)[C@@H](Cc1c[nH]c2ccccc12)NC(=O)[C@H](CCC(N)=O)NC(=O)[C@H](CCC(N)=O)NC(=O)[C@@H]1CCCN1C(=O)[C@H](CCCCN)NC(=O)[C@@H]1CCCN1C(=O)[C@H](N)CCCN=C(N)N)C(N)=O,/,-3%,7%,/,-5%,/
C#CCOCCOCCOCCNc1nc(N2CCN(C(=O)CCCCCCCCCCNC(=O)[C@@H](CCC(=O)O)n3cc(CCCCCN)nn3)CC2)nc(N2CCN(C(=O)CCCCCCCCCCNC(=O)[C@H](CO)n3cc(CCCCCN)nn3)CC2)n1,/,-23%,/,/,/,/
CCc1ccc2nc3n[nH]c(N)c3cc2c1,18µM*,-1%,-8%,7,-3%,1%
Cc1cc(NC(=O)NC2(C(F)(F)F)Oc3ccc(Cl)cc3O2)no1 (centres undefined),7.1µM*,-6%,-4%,-3,-2%,-1%
Cc1cc(N/N=C/c2ccc(O)cc2O)nc(N2CCOCC2)n1,16µM*,-11%,5%,-8,-2%,-14%
COc1cc(/C=C2/NC(=O)N(Cc3ccccc3F)C2=O)ccc1O,22µM*,-3%,-5%,0,0%,-6%
COC(=O)[C@@H](O)CC[C@@H](C)Cc1c(OC)c(OC)c(C)c(OC)c1OC,/,3%,-7%,-3,-2%,/
Cc1ccc(NC(=O)CSc2ccc(-c3sc(-c4ccccc4)nc3C)nn2)cc1F,-6%[76.3 µM],/,/,/,/,/
COC1=C/C(=C/c2c(N)n3c(nc2=O)sc2cc(S(C)(=O)=O)ccc23)C=CC1=O,2%,-15%,-6%,-14,-2%,/
CCCCCC1=C2CNC(CCC)(C(=O)OC)C=C2C(C)C1=O (centres undefined),/,-5%,6%,0,4%,/
O=C(c1ccc2ccccc2c1)N1CCN(c2ccc(O)cc2)CC1,18µM*,-19%,6%,-23,-1%,5%
N#Cc1cc2nc(O)c(O)nc2cc1[N+](=O)[O-],/,/,7%,-1,-5%,/
CC(C)NC(=O)c1ccc(S(=O)(=O)N(C)C)cc1,23%,3%,4%,6,5%,0%
Cc1c(N/C=C(\Cl)C(=O)C(F)(F)F)c(=O)n(-c2ccccc2)n1C,32µM*,-15%,3%,-2,1%,-6%
ICCc1ccccc1,/,19%,2%,/,10%,/
Fc1ccc(CNc2ccc(N3CCN(Cc4ccccc4)CC3)cc2)cc1,8.9µM*,-3%,/,/,/,/
COc1cc(SC)ccc1C(=O)N1CCN(c2ccc(O)cc2)CC1,4µM*,-20%,5%,2,2%,3%
CCNc1ccc(S(=O)(=O)N(C)C)cc1NCC(=O)Nc1ccc(Br)cc1F,?,9%,4%,0,-5%,0%
CCC(C)S(=O)(=O)c1oc(-c2ccc(F)cc2)nc1S(=O)(=O)c1ccc(F)cc1 (centres undefined),-9%[76.3 µM],/,/,/,/,/
SMILES,GAA glycogen,N370S GC mod,GLA spleen mod,GLA inh pH 4.5,GAA spleen mod,GAA inhib
Cn1c(SCC(=O)c2ccc(O)c(O)c2)nnc1-c1ccccc1,1.8µM*,-9%,/,/,/,/
CC(=O)c1ccc(N2CCN(S(=O)(=O)c3ccc4c(c3)CC(=O)N4)CC2)cc1,0.52µM*,-12%,/,/,/,/
CC1(C)CC(=O)c2c(oc3cc(O)c(O)cc23)C1,7.9µM*,-4%,6%,-1,-6%,-5%
COc1cc(/C=N/Nc2nn3cnnc3c3ccccc23)ccc1O,18µM*,-6%,11%,-15,6%,-10%
CC(=O)N1CCN(c2ccc(NCc3ccc(C)cc3)cc2)CC1,20µM*,-10%,9%,3,-3%,-9%
CCOC(=O)c1c(C)[nH]c(C=Nc2ccc(OC)cc2)c1O,8.9µM*,-2%,-1%,-2,-2%,-4%
CC(=O)Nc1ccc(N/C=C/C(=O)c2ccco2)cc1,-7%,13%,-2%,-3,-3%,-6%
C=C[C@@H](C1=CC(=O)C(OC)=C(OC)C1=O)c1ccccc1,/,-17%,-11%,-1,-1%,/
O=C(Nc1cccc(C(F)(F)F)c1)c1cc(S(=O)(=O)N2CCCC2)c[nH]1,12%[76.3 µM],/,/,/,/,/
CCOC(=O)c1c(C)[nH]c(C=Nc2ccccc2)c1O,4%,-11%,3%,-8,0%,1%
CC(=O)Oc1ccc2c(C)cc(=O)oc2c1,0%,?,?,?,?,?
COc1c(F)c(F)c(C(=O)Nc2ccc(N3CCN(C(C)=O)CC3)c(Cl)c2)c(F)c1F,-1%,11µM*,2%,-1,-1%,-3%
CC1CCC2C(=O)OC(COc3ccc(C(C)(C)C)cc3)CN2C1c1ccc(Br)cc1 (centres undefined),/,0%[12.8 µM],-1%[17.5 µM],/,1%[17.4 µM],/
Cc1[nH]c2ccccc2c1C(O)CN1CCN(c2cccc(C(F)(F)F)c2)CC1 (centres undefined),-17%,?,28µM*,?,-6%,?
Cc1cc(C)c2c(-n3cccc3)c(C(=O)NCC(C)c3ccccc3)sc2n1 (centres undefined),2%[76.3 µM],/,/,/,/,/
COc1ccc(-c2cnnc(N/N=C/c3ccc(O)c(O)c3)n2)cc1,11µM*,-13%,-5%,-7,-9%,-2%
O=C(NNc1c2ccccc2nc2ccccc12)c1ccc(O)cc1O,28µM*,-6%,-5%,1,-5%,-8%
CCOC(=O)OCC1C=C[C@H](c2cc(-c3ccccc3)ccc2O)C(c2ccc(C(C)=O)cc2)O1 (some centres undefined),/,8%[12.8 µM],4%[17.5 µM],/,-4%[17.4 µM],/
CCOC(=O)/C=C/C(=O)OCC(=O)Nc1ccc(Cl)cn1,4%,3%,-21%,-8,-1%,3%
